From the supplement of paper PMC13380429

Tested on: Vero E6 infected with SARS-CoV-2
Test: inhibition of SARS-CoV-2 cytopathic effect; higher = more antiviral protection, active = above 15
Details: 48 h

Measured: inhibition of SARS-CoV-2 cytopathic effect

CCCC(=O)N1CCCN(c2nc(N)c3cc(OC)c(OC)cc3n2)CC1 [bunazosin]
inactive: 1 nM -0.32% | 8.33 nM -1.38% | 100 nM 1.21% | 833.33 nM 0.02% | 10000 nM 0.07%

Cc1ncc([N+](=O)[O-])n1CCO [metronidazole]
inactive: 1 nM 1.71% | 8.33 nM -0.45% | 100 nM 1.81% | 833.33 nM 0.19% | 10000 nM -1.16%

CCOc1ccc(-c2ccc(Cn3c(CC(C)(C)C(=O)O)c(SC(C)(C)C)c4cc(OCc5ccc(C)cn5)ccc43)cc2)cn1
inactive: 1 nM 1.07% | 8.33 nM 0.1% | 100 nM -0.84% | 833.33 nM -0.16% | 10000 nM -0.78%

C=C[C@]1(C)CC[C@@H](C(=C)C)C[C@H]1C(=C)C [beta-elemene]
inactive: 1 nM 2.14% | 8.33 nM 1.03% | 100 nM 0.39% | 833.33 nM 0.7% | 10000 nM 0.82%

CCCCOc1ccc(OCCCN2CCOCC2)cc1 [pramoxine]
inactive: 1 nM -3.87% | 8.33 nM -1.02% | 100 nM -1.18% | 833.33 nM -1.83% | 10000 nM 0.79%

O=C(NC1CCN(CCc2c[nH]c3ccccc23)CC1)c1ccccc1 [indoramin]
inactive: 1 nM 0.38% | 8.33 nM 1.24% | 100 nM 0.6% | 833.33 nM -1.28% | 10000 nM -4.57%

CC[N+](C)(CC)CC(=O)Nc1c(C)cccc1C [N-methyllidocaine-iodide]
inactive: 1 nM 1.32% | 8.33 nM 2.44% | 100 nM 0.64% | 833.33 nM 1.63% | 10000 nM 1.7%
